Results: PubChem BioAssay (NCATS)
Results filed as inconclusive are left out. Calls of active or inactive are those of the source. Calls come from the whole dose curve; as a rule, active = well fitted curve in the direction sought with a large enough effect; inconclusive = small, poorly fitted or top-dose-only effect, or another doubt; inactive = no such curve, though single readings can be large; an effect the other way counts as inactive or inconclusive.

Legend:
[1] = biological target: ATP-dependent 6-phosphofructokinase (Trypanosoma brucei brucei) (UniProt O15648); test: qHTS Assay to Find Inhibitors of T. brucei phosphofructokinase: hit validation (AID 492961);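 note: luminescence reports ADP formed as PFK phosphorylates fructose-6-phosphate with ATP; % is set by controls: 0 for no effect and ±100 for the full control effect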
Sequence of ATP-dependent 6-phosphofructokinase (Trypanosoma brucei brucei) (O15648 whole entry, looked up): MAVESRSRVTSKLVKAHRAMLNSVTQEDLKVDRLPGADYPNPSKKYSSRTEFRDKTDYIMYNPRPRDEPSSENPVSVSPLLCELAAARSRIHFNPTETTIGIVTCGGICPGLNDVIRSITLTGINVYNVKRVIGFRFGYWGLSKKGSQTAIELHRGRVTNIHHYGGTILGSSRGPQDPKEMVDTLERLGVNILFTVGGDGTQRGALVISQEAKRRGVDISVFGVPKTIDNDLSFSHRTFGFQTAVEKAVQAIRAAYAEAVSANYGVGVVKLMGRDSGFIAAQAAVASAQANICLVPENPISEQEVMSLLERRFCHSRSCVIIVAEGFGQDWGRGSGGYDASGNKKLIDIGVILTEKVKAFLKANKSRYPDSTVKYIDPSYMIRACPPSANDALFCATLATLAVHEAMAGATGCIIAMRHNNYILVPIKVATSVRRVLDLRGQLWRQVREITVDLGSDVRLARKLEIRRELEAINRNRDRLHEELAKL
Procedure, shortened: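 Percent activity derived from corrected luminescence, normalized between 0x and 1x enzyme controls, then fitted to concentration-response curves. Conditions: 1.25 nM PFK, 0.1 mM ATP, 0.5 mM F6P, 45 min RT.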

[2] = qHTS profiling for inhibitors of Plasmodium falciparum proliferation (AID 504749); note: potency is the fitted concentration of half-maximal effect;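 for activity, negative = inhibition: 0% = DMSO vehicle and full inhibition = artemisinin control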; for all read-outs here: nearly all actives have a fitted effect of over 60% in size; details: P. falciparum in erythrocytes, SYBR Green DNA, 72 h; for activity, negative = inhibition: at 28.7 µM (top of the series)
Procedure, shortened: (§1)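 Quantitative HTS: compounds pinned into medium, infected erythrocytes added (0.3% parasitemia, 2.5% hematocrit), 72 h culture at 37 C under 5% CO2. Saponin/Triton lysis with SYBR Green I, overnight RT, then fluorescence read.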

[3] = system: 3D7; test: as above; details: P. falciparum in erythrocytes, SYBR Green DNA, 72 h; series mostly up to 28.7 µM
Procedure, shortened: as §1

[4] = system: AA1029; test: as above; details: P. falciparum in erythrocytes, SYBR Green DNA, 72 h; series mostly up to 28.7 µM
Procedure, shortened: as §1

[5] = system: AS120; test: as above; details: P. falciparum in erythrocytes, SYBR Green DNA, 72 h; series mostly up to 28.7 µM
Procedure, shortened: as §1

[6] = system: ATS189; test: as above; details: P. falciparum in erythrocytes, SYBR Green DNA, 72 h; series mostly up to 28.7 µM
Procedure, shortened: as §1

[7] = system: CP185; test: as above; details: P. falciparum in erythrocytes, SYBR Green DNA, 72 h; series mostly up to 28.7 µM
Procedure, shortened: as §1

[8] = system: CP191; test: as above; details: P. falciparum in erythrocytes, SYBR Green DNA, 72 h; series mostly up to 28.7 µM
Procedure, shortened: as §1

[9] = system: CP211; test: as above; details: P. falciparum in erythrocytes, SYBR Green DNA, 72 h; series mostly up to 28.7 µM
Procedure, shortened: as §1

[10] = system: CP217; test: as above; details: P. falciparum in erythrocytes, SYBR Green DNA, 72 h; series mostly up to 28.7 µM
Procedure, shortened: as §1

[11] = system: CP238; test: as above; details: P. falciparum in erythrocytes, SYBR Green DNA, 72 h; series mostly up to 28.7 µM
Procedure, shortened: as §1

[12] = system: CP252; test: as above; details: P. falciparum in erythrocytes, SYBR Green DNA, 72 h; series mostly up to 28.7 µM
Procedure, shortened: as §1

[13] = system: CP262; test: as above; details: P. falciparum in erythrocytes, SYBR Green DNA, 72 h; series mostly up to 28.7 µM
Procedure, shortened: as §1

[14] = system: CP265; test: as above; details: P. falciparum in erythrocytes, SYBR Green DNA, 72 h; series mostly up to 28.7 µM
Procedure, shortened: as §1

[15] = system: CP286; test: as above; details: P. falciparum in erythrocytes, SYBR Green DNA, 72 h; series mostly up to 28.7 µM
Procedure, shortened: as §1

[16] = system: Dd2; test: as above; details: P. falciparum in erythrocytes, SYBR Green DNA, 72 h; series mostly up to 28.7 µM
Procedure, shortened: as §1

[17] = system: FAB9; test: as above; details: P. falciparum in erythrocytes, SYBR Green DNA, 72 h; series mostly up to 28.7 µM
Procedure, shortened: as §1

[18] = system: N140; test: as above; details: P. falciparum in erythrocytes, SYBR Green DNA, 72 h; series mostly up to 28.7 µM
Procedure, shortened: as §1

[19] = system: P94_40; test: as above; details: P. falciparum in erythrocytes, SYBR Green DNA, 72 h; series mostly up to 28.7 µM
Procedure, shortened: as §1

[20] = system: TAB109; test: as above; details: P. falciparum in erythrocytes, SYBR Green DNA, 72 h; series mostly up to 28.7 µM
Procedure, shortened: as §1

Cc1onc(-c2c(F)cccc2Cl)c1C(=O)NC1C(=O)N2C1SC(C)(C)C2C(=O)O (stereo not given)
inactive: Potency [1] | activity, negative = inhibition ([2]; parasite line A) 3.14% | activity, negative = inhibition ([2]; parasite line B) -4.31% | Potency [3] | Potency [4] | Potency [5] | Potency [6] | Potency [7] | Potency [8] | Potency [9] | Potency [10] | Potency [11] | Potency [12] | Potency [13] | Potency [14] | Potency [15] | Potency [16] | Potency [17] | Potency [18] | Potency [19] | Potency [20]

CC[C@H](C)[C@H]1O[C@]2(CC[C@@H]1C)C[C@@H]1C[C@@H](C/C=C(\C)[C@H](O[C@@H]3C[C@H](OC)[C@H](O[C@@H]4C[C@H](OC)[C@@H](O)[C@H](C)O4)[C@H](C)O3)[C@@H](C)/C=C/C=C3\CO[C@@H]4[C@H](O)C(C)=C[C@@H](C(=O)O1)[C@]34O)O2
active: Potency ([2]; parasite line A) 355 nM | Potency ([2]; parasite line B) 794 nM | Potency [3] 1.41 µM | Potency [4] 1 µM | Potency [5] 1 µM | Potency [6] 891 nM | Potency [7] 1 µM | Potency [8] 794 nM | Potency [9] 1.35 µM | Potency [10] 794 nM | Potency [11] 1.26 µM | Potency [12] 794 nM | Potency [13] 1.2 µM | Potency [14] 794 nM | Potency [15] 1.26 µM | Potency [16] 2.24 µM | Potency [17] 3.16 µM | Potency [18] 1 µM | Potency [19] 1.12 µM | Potency [20] 1.26 µM
inactive: Potency [1]

NCCCCC(N)C(=O)O (stereo not given)
inactive: Potency [1] | activity, negative = inhibition ([2]; parasite line A) -7.93% | activity, negative = inhibition ([2]; parasite line B) 13.6% | Potency [3] | Potency [4] | Potency [5] | Potency [6] | Potency [7] | Potency [8] | Potency [9] | Potency [10] | Potency [11] | Potency [12] | Potency [13] | Potency [14] | Potency [15] | Potency [16] | Potency [17] | Potency [18] | Potency [19] | Potency [20]

COc1cccc2c1C(=O)c1c(O)c3c(c(O)c1C2=O)C[C@@](O)(C(=O)CO)C[C@@H]3OC1CC(N)C(O)C(C)O1 (stereo not given in full)
inactive: Potency [1]
active: Potency ([2]; parasite line A) 2000 nM | Potency ([2]; parasite line B) 3160 nM | Potency [3] 1 µM | Potency [4] 2.24 µM | Potency [5] 2.24 µM | Potency [6] 2510 nM | Potency [7] 2.24 µM | Potency [8] 2240 nM | Potency [9] 1.69 µM | Potency [10] 2510 nM | Potency [11] 2.24 µM | Potency [12] 2510 nM | Potency [13] 2.39 µM | Potency [14] 3980 nM | Potency [15] 0.398 µM | Potency [16] 1.26 µM | Potency [17] 3.16 µM | Potency [18] 2.51 µM | Potency [19] 2 µM | Potency [20] 2 µM

O=C(O)c1ccc(N[C@@H]2OC[C@@H](O)[C@@H](O)[C@@H]2O)cc1
inactive: Potency [1] | activity, negative = inhibition ([2]; parasite line A) 8.43% | activity, negative = inhibition ([2]; parasite line B) 9.05% | Potency [3] | Potency [4] | Potency [5] | Potency [6] | Potency [7] | Potency [8] | Potency [9] | Potency [10] | Potency [11] | Potency [12] | Potency [13] | Potency [14] | Potency [15] | Potency [16] | Potency [17] | Potency [18] | Potency [19] | Potency [20]

NC(=O)OC[C@@H]1[C@H](NC(=O)/C(=N/OCC(=O)O)c2csc(N)n2)C(=O)N1S(=O)(=O)O
active: Potency [17] 0.1 µM
inactive: Potency [1] | activity, negative = inhibition ([2]; parasite line A) -1.72% | activity, negative = inhibition ([2]; parasite line B) 1.04% | Potency [3] | Potency [4] | Potency [5] | Potency [6] | Potency [7] | Potency [8] | Potency [9] | Potency [10] | Potency [11] | Potency [12] | Potency [13] | Potency [14] | Potency [15] | Potency [16] | Potency [18] | Potency [19] | Potency [20]

CCN(CC)CC(=O)Nc1c(C)cc(C)cc1C
inactive: Potency [1] | activity, negative = inhibition ([2]; parasite line A) 2.56% | activity, negative = inhibition ([2]; parasite line B) 6.57% | Potency [3] | Potency [4] | Potency [5] | Potency [6] | Potency [7] | Potency [8] | Potency [9] | Potency [10] | Potency [11] | Potency [12] | Potency [13] | Potency [14] | Potency [15] | Potency [16] | Potency [17] | Potency [18] | Potency [19] | Potency [20]

CNC(=O)C(N)CSC(C)C1=C(C)c2cc3[n-]c(cc4nc(cc5[n-]c(cc1n2)c(C)c5CCC(=O)O)C(CCC(=O)O)=C4C)c(C)c3C(C)SCC(N)C(=O)NC.[Fe+2] (stereo not given)
inactive: Potency [1] | activity, negative = inhibition ([2]; parasite line A) 8.98% | activity, negative = inhibition ([2]; parasite line B) -1.36% | Potency [3] | Potency [4] | Potency [5] | Potency [6] | Potency [7] | Potency [8] | Potency [9] | Potency [10] | Potency [11] | Potency [12] | Potency [13] | Potency [14] | Potency [15] | Potency [16] | Potency [17] | Potency [18] | Potency [19] | Potency [20]

OCC1OC(O)C(O)C(O)C1O (stereo not given)
inactive: Potency [1] | activity, negative = inhibition ([2]; parasite line A) -3.4% | activity, negative = inhibition ([2]; parasite line B) 8.64% | Potency [3] | Potency [4] | Potency [5] | Potency [6] | Potency [7] | Potency [8] | Potency [9] | Potency [10] | Potency [11] | Potency [12] | Potency [13] | Potency [14] | Potency [15] | Potency [16] | Potency [17] | Potency [18] | Potency [19] | Potency [20]

OCC1O[C@H](Oc2ccc(O)cc2)C(O)C(O)C1O (stereo not given in full)
inactive: Potency [1] | activity, negative = inhibition ([2]; parasite line A) -4.75% | activity, negative = inhibition ([2]; parasite line B) 1.5% | Potency [3] | Potency [4] | Potency [5] | Potency [6] | Potency [7] | Potency [8] | Potency [9] | Potency [10] | Potency [11] | Potency [12] | Potency [13] | Potency [14] | Potency [15] | Potency [16] | Potency [17] | Potency [18] | Potency [19] | Potency [20]
